PubChem BioAssay AID1159580 (chemical genetic matrix, 2015)
Screen size: about 5,500 compounds; about 2,000 (36%) were called active. Inconclusive results (about 18%) are left out. The list shows a part of the results. Values without a mark were called inactive. No stated cut-off is given here; in the data, active means normalized growth mostly below about 0.91 (no sharp cut-off); inconclusive means no clear call, values can overlap the other calls; inactive means mostly above about 0.92.

Experiment: chemical genetic growth profiling, strain panel (AID 1159580);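 further: tested at 20 µM; growth read once vehicle control cultures reached saturation at 30 °C; 1 = growth at the plate median or of vehicle wells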
Conditions: growth OD

For CC1(C)C(C(Cl)Cl)C2(Cl)C(Cl)C(Cl)C1(Cl)C2(Cl)Cl (centres undefined), the normalized growth (S. cerevisiae deletion strains, locus YJR043C, strain POL32, stronger effect = lower value) was 0.978, the normalized growth (S. cerevisiae deletion strains, locus YJR075W, strain HOC1, stronger effect = lower value) was 0.985 and the normalized growth (S. cerevisiae deletion strains, locus YKL009W, strain mrt4, stronger effect = lower value) was 0.965. The normalized growth (S. cerevisiae deletion strains, locus YKL068W, stronger effect = lower value) was 0.983, the normalized growth (S. cerevisiae deletion strains, locus YKL085W, strain MDH1 (second series), stronger effect = lower value) was 0.973 and the normalized growth (S. cerevisiae deletion strains, locus YKL085W, strain MDH1, stronger effect = lower value) was 0.973. The normalized growth (S. cerevisiae deletion strains, locus YKL160W, strain elf1, stronger effect = lower value) was 0.969, the normalized growth (S. cerevisiae deletion strains, locus YKL190W, strain CNB1, stronger effect = lower value) was 0.997 and the normalized growth (S. cerevisiae deletion strains, locus YKR001C, strain vps1, stronger effect = lower value) was 0.964. For the same molecule, the normalized growth (S. cerevisiae deletion strains, locus YKR026C, strain gcn3, stronger effect = lower value) was 0.989, the normalized growth (S. cerevisiae deletion strains, locus YKR091W, strain srl3, stronger effect = lower value) was 0.985 and the normalized growth (S. cerevisiae deletion strains, locus YLL001W, strain dnm1, stronger effect = lower value) was 0.994. The normalized growth (S. cerevisiae deletion strains, locus YLL026W, stronger effect = lower value) was 0.981, the normalized growth (S. cerevisiae deletion strains, locus YLL041C, strain sdh2, stronger effect = lower value) was 0.989 and the normalized growth (S. cerevisiae deletion strains, locus YLR027C, strain aat2, stronger effect = lower value) was 0.97. The normalized growth (S. cerevisiae deletion strains, locus YLR039C, strain RIC1, stronger effect = lower value) was 0.883, the normalized growth (S. cerevisiae deletion strains, locus YLR058C, strain SHM2, stronger effect = lower value) was 0.983 and the normalized growth (S. cerevisiae deletion strains, locus YLR102C, strain apc9, stronger effect = lower value) was 0.979. The normalized growth (S. cerevisiae deletion strains, locus YLR221C, strain rsa3, stronger effect = lower value) was 0.961, the normalized growth (S. cerevisiae deletion strains, locus YLR258W, strain gsy2, stronger effect = lower value) was 0.975 and the normalized growth (S. cerevisiae deletion strains, locus YLR262C, strain YPT6 (second series), stronger effect = lower value) was 0.817 (active). The normalized growth (S. cerevisiae deletion strains, locus YLR262C, strain YPT6, stronger effect = lower value) was 0.884, the normalized growth (S. cerevisiae deletion strains, locus YLR268W, strain sec22, stronger effect = lower value) was 0.97 and the normalized growth (S. cerevisiae deletion strains, locus YLR320W, strain mms22, stronger effect = lower value) was 0.878. It also gave a normalized growth (S. cerevisiae deletion strains, locus YLR330W, strain CHS5, stronger effect = lower value) of 0.991, a normalized growth (S. cerevisiae deletion strains, locus YLR342W, strain FKS1 (second series), stronger effect = lower value) of 0.913 and a normalized growth (S. cerevisiae deletion strains, locus YLR342W, strain FKS1, stronger effect = lower value) of 0.964. For the same molecule, the normalized growth (S. cerevisiae deletion strains, locus YLR357W, strain rsc2, stronger effect = lower value) was 0.993, the normalized growth (S. cerevisiae deletion strains, locus YLR370C, strain arc18, stronger effect = lower value) was 0.991 and the normalized growth (S. cerevisiae deletion strains, locus YLR371W, strain rom2, stronger effect = lower value) was 0.968. The normalized growth (S. cerevisiae deletion strains, locus YLR384C, strain iki3, stronger effect = lower value) was 0.974, the normalized growth (S. cerevisiae deletion strains, locus YLR418C, strain cdc73, stronger effect = lower value) was 0.879 and the normalized growth (S. cerevisiae deletion strains, locus YML016C, strain PPZ1, stronger effect = lower value) was 0.986. It also gave a normalized growth (S. cerevisiae deletion strains, locus YML032C, strain rad52, stronger effect = lower value) of 0.956, a normalized growth (S. cerevisiae deletion strains, locus YML120C, strain ndi1, stronger effect = lower value) of 0.983 and a normalized growth (S. cerevisiae deletion strains, locus YML124C, strain tub3, stronger effect = lower value) of 0.976. It also gave a normalized growth (S. cerevisiae deletion strains, locus YMR058W, strain fet3, stronger effect = lower value) of 0.991, a normalized growth (S. cerevisiae deletion strains, locus YMR078C, strain ctf18, stronger effect = lower value) of 0.953 and a normalized growth (S. cerevisiae deletion strains, locus YMR125W, strain sto1, stronger effect = lower value) of 0.995. For the same molecule, the normalized growth (S. cerevisiae deletion strains, locus YMR129W, stronger effect = lower value) was 0.972, the normalized growth (S. cerevisiae deletion strains, locus YMR205C, strain PFK2, stronger effect = lower value) was 0.883 and the normalized growth (S. cerevisiae deletion strains, locus YMR223W, strain ubp8, stronger effect = lower value) was 0.963. The normalized growth (S. cerevisiae deletion strains, locus YMR231W, strain pep5, stronger effect = lower value) was 0.977, the normalized growth (S. cerevisiae deletion strains, locus YMR263W, strain SAP30, stronger effect = lower value) was 0.988 and the normalized growth (S. cerevisiae deletion strains, locus YMR307W, strain GAS1, stronger effect = lower value) was 0.967. The normalized growth (S. cerevisiae deletion strains, locus YNL067W, strain RPL9B, stronger effect = lower value) was 0.993, the normalized growth (S. cerevisiae deletion strains, locus YNL071W, strain lat1, stronger effect = lower value) was 0.834 (active) and the normalized growth (S. cerevisiae deletion strains, locus YNL128W, strain TEP1, stronger effect = lower value) was 0.992. The normalized growth (S. cerevisiae deletion strains, locus YNL153C, strain GIM3, stronger effect = lower value) was 0.988, the normalized growth (S. cerevisiae deletion strains, locus YNL209W, strain ssb2, stronger effect = lower value) was 0.979 and the normalized growth (S. cerevisiae deletion strains, locus YNL233W, strain BNI4, stronger effect = lower value) was 0.999. It also gave a normalized growth (S. cerevisiae deletion strains, locus YNL248C, strain rpa49, stronger effect = lower value) of 0.99, a normalized growth (S. cerevisiae deletion strains, locus YNL250W, strain rad50, stronger effect = lower value) of 0.95 and a normalized growth (S. cerevisiae deletion strains, locus YNL271C, strain bni1, stronger effect = lower value) of 0.975. For the same molecule, the normalized growth (S. cerevisiae deletion strains, locus YNL298W, strain CLA4, stronger effect = lower value) was 0.958, the normalized growth (S. cerevisiae deletion strains, locus YNL307C, strain MCK1, stronger effect = lower value) was 0.778 (active) and the normalized growth (S. cerevisiae deletion strains, locus YNL322C, strain KRE1 (second series), stronger effect = lower value) was 0.979. The normalized growth (S. cerevisiae deletion strains, locus YNL322C, strain KRE1, stronger effect = lower value) was 0.987, the normalized growth (S. cerevisiae deletion strains, locus YNR049C, strain mso1, stronger effect = lower value) was 0.985 and the normalized growth (S. cerevisiae deletion strains, locus YNR052C, strain pop2, stronger effect = lower value) was 0.963. It also gave a normalized growth (S. cerevisiae deletion strains, locus YOL006C, strain TOP1, stronger effect = lower value) of 0.926, a normalized growth (S. cerevisiae deletion strains, locus YOL012C, strain htz1) of 1.18 and a normalized growth (S. cerevisiae deletion strains, locus YOL147C, strain pex11, stronger effect = lower value) of 0.973. It also gave a normalized growth (S. cerevisiae deletion strains, locus YOR001W, strain rrp6, stronger effect = lower value) of 0.995, a normalized growth (S. cerevisiae deletion strains, locus YOR061W, strain CKA2, stronger effect = lower value) of 0.992 and a normalized growth (S. cerevisiae deletion strains, locus YOR069W, strain VPS5, stronger effect = lower value) of 0.985. It also gave a normalized growth (S. cerevisiae deletion strains, locus YOR070C, strain gyp1, stronger effect = lower value) of 0.991, a normalized growth (S. cerevisiae deletion strains, locus YOR080W, strain dia2, stronger effect = lower value) of 0.974 and a normalized growth (S. cerevisiae deletion strains, locus YOR083W, strain WHI5, stronger effect = lower value) of 0.982. For the same molecule, the normalized growth (S. cerevisiae deletion strains, locus YOR106W, strain vam3, stronger effect = lower value) was 0.95, the normalized growth (S. cerevisiae deletion strains, locus YOR136W, strain idh2, stronger effect = lower value) was 0.978 and the normalized growth (S. cerevisiae deletion strains, locus YOR144C, strain elg1, stronger effect = lower value) was 0.967. The normalized growth (S. cerevisiae deletion strains, locus YOR184W, strain ser1, stronger effect = lower value) was 0.879, the normalized growth (S. cerevisiae deletion strains, locus YOR265W, strain rbl2, stronger effect = lower value) was 0.98 and the normalized growth (S. cerevisiae deletion strains, locus YOR270C, strain vph1, stronger effect = lower value) was 0.922. The normalized growth (S. cerevisiae deletion strains, locus YOR290C, strain snf2, stronger effect = lower value) was 0.977, the normalized growth (S. cerevisiae deletion strains, locus YOR316C, strain cot1, stronger effect = lower value) was 0.973 and the normalized growth (S. cerevisiae deletion strains, locus YPL051W, strain arl3, stronger effect = lower value) was 0.937. For the same molecule, the normalized growth (S. cerevisiae deletion strains, locus YPL055C, strain LGE1, stronger effect = lower value) was 0.981, the normalized growth (S. cerevisiae deletion strains, locus YPL078C, strain atp4, stronger effect = lower value) was 0.988 and the normalized growth (S. cerevisiae deletion strains, locus YPL106C, strain sse1, stronger effect = lower value) was 0.984. For the same molecule, the normalized growth (S. cerevisiae deletion strains, locus YPL240C, strain hsp82, stronger effect = lower value) was 0.982, the normalized growth (S. cerevisiae deletion strains, locus YPL241C, strain CIN2, stronger effect = lower value) was 0.988 and the normalized growth (S. cerevisiae deletion strains, locus YPR119W, strain clb2, stronger effect = lower value) was 0.973. For the same molecule, the normalized growth (S. cerevisiae deletion strains, locus YPR141C, strain kar3, stronger effect = lower value) was 0.963, the normalized growth (S. cerevisiae deletion strains, locus YPR163C, strain tif3, stronger effect = lower value) was 0.946 and the normalized growth (S. cerevisiae deletion strains, locus YPR167C, strain met16, stronger effect = lower value) was 0.978. For the same molecule, the normalized growth (S. cerevisiae deletion strains, strain wtn01, stronger effect = lower value) was 0.966 and the normalized growth (S. cerevisiae strains, strain wild type, stronger effect = lower value) was 0.986.
